The nature of test [1]: inhibitors of TNFa-induced NFkB p65 translocation, primary screen, imaging, HUVEC, MLSMR starter and 10KST1 sets (AID 438;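 active = inhibition above 20% together with a positive visual image hit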;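 also: compound added about 3h40 before a 20 min TNFalpha stimulation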;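 as to inhibition: signal is the nuclear over cytoplasmic p65 intensity ratio per well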). As to conditions: HUVEC TNFa-induced p65 nuclear translocation; cell count: measured here: nuclei count (cytotoxicity indicator), at 2.08 µM; inhibition: at 2 µM, stronger effect = higher value, 0% TNFa-plus-vehicle, 100% no-TNFa wells.
Test [2] can be described thus: inhibitors of mutant huntingtin aggregation, primary screen, imaging, exon1htt(103Q)mCFP cells, high-content imaging (AID 483;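 active = visual image review flags a hit and inhibition of aggregation exceeds 20%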;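 also: compound exposure lasted 3 days before fixation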;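 as to nuclei count: percent of the per-plate median nuclei count of sample wells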). As to conditions: exon1htt(103Q)mCFP cell line, aggregate imaging, at 2 µM; inhibition of aggregation: stronger effect = higher value; nuclei count: measured here: cell count, toxicity.
Test [3] in a line: inhibitors of E-selectin induction by TNFa, primary screen, imaging, HUVEC, immunofluorescence, MLSMR starter and 10KST1 sets (AID 487).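 As to inhibition: signal is fraction of cell area covered by stained E-selectin grains.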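 As to nuclei count: 100% = median nuclei count of all wells on the same plate.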 As to conditions: HUVEC TNFalpha-induced E-selectin immunofluorescence imaging, at 2 µM; inhibition: stronger effect = higher value; nuclei count: measured here: cell number, toxicity.
Test [4] concerns the target Voltage-gated potassium channel subunit beta-2 (Rattus norvegicus) (UniProt P62483). Briefly: KvBeta enzyme negative modulators, primary screen, biochemical, NADPH fluorescence (AID 622;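 active = fluorescence slope higher than the sample average by over 3 SD, cut at about -0.22 in these data, passing the limit was not always enough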;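 also: slope of raw intensity against log time taken from 70 to 1610 s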). As to conditions: recombinant KvBeta, 4-cyanobenzaldehyde reduction, at 10 µM, stronger effect = higher value.
For test [5] the target is unchanged. The test is described as follows: KvBeta positive modulators, primary screen, biochemical, NADPH fluorescence (AID 623;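 active = NADPH fluorescence slope more negative than the mean of all samples by about 3 SD, 99.7% confidence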;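 also: fluorescence intensity change per second fitted from 20 to 320 s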). As to conditions: Recombinant KvBeta, NADPH fluorescence decrease slope, 10 min; at 10 µM; stronger effect = lower value.
Test [6] concerns the target Alpha-2C adrenergic receptor (Homo sapiens) (UniProt P18825). The test is described as follows: modulators of alpha2C/GIRK thallium flux, primary screen, cell-based, HEK293 alpha2C/GIRK1/2 (AID 624;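 active = fluorescence slope after compound addition differing from the mean of all screened samples at 99.7% confidence, in either direction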;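 also: slope of fluorescence ratio to pre-addition baseline per second over 15 to 24 s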). As to conditions: thallium flux BTC fluorescence, at 10 µM, actives lie on both sides.
Test [7] can be described thus: inhibitors of Sendai virus-induced IRF3 signaling, primary screen, TLR/RLR signaling modifier project, cell-based, Sendai virus stimulus, luciferase, 10K MLSCN set (AID 602276;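 active = inhibition at or above 50% at 10 µM; inactive = inhibition below 50%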;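 also: firefly luciferase from ISG56 promoter only with Renilla not read in this screen; 0% = Sendai virus plus DMSO and 100% = medium plus DMSO without virus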). As to conditions: HEK293 RL24 IRF3 luciferase reporter, at 10 µM, stronger effect = higher value. (A reporter such as luciferase makes a cellular process visible.)
The nature of test [8]: inhibitors of poly I:C-induced TLR3 signaling, primary screen, cell-based, poly I:C stimulus, luciferase, 10K MLSCN set (AID 602277;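 active = inhibition of the reporter signal at or above 50%; inactive = inhibition below 50%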). As to conditions: HEK293-TLR3 RL24 IRF3 luciferase reporter, at 10 µM, stronger effect = higher value.

Calls of active or inactive are those of the source.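 The calls were made as follows, unless noted: active = visually confirmed hit in the image check and inhibition above 20%; inconclusive = visually confirmed hit but inhibition not above 20%; inactive = no visual hit in the image check.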

A word on the inhibition: it is the drop in the measured response relative to a control, in per cent.

Chain of Voltage-gated potassium channel subunit beta-2 (Rattus norvegicus) (P62483 whole entry, looked up): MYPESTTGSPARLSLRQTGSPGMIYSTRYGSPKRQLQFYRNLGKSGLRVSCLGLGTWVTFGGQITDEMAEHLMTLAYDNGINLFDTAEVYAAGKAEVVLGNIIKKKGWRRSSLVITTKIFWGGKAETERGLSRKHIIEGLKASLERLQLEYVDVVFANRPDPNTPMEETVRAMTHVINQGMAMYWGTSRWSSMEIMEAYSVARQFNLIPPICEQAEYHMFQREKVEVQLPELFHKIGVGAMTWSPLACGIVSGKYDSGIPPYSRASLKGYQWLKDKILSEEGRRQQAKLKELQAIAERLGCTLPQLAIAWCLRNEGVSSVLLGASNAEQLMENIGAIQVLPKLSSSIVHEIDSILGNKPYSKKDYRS
Chain of Alpha-2C adrenergic receptor (Homo sapiens) (P18825 whole entry, looked up): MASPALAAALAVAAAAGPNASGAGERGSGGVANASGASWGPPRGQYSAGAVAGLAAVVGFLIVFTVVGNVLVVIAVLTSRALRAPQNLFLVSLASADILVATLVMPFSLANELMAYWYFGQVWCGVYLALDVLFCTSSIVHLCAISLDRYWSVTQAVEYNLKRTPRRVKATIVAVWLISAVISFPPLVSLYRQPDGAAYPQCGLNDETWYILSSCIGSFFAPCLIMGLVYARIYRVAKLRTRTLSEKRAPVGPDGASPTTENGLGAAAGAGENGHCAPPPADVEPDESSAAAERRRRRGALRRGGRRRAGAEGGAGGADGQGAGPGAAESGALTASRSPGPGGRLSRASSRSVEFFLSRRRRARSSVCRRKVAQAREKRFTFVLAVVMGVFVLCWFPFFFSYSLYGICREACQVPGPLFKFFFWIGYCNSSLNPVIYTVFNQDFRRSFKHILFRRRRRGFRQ

Regarding `CCOC(=O)C1=C(C)N=C2SCCC(=O)N2C1c1cc(Br)ccc1OC` (centres undefined), in test [1], the cell count came to 466. Further, the inhibition was 2.7% (inactive) in test [1], -16% (inactive) in test [3], 17.2% (inactive) in test [7] and 20.9% (inactive) in test [8]. Further, the inhibition of aggregation in test [2] is -4.8% (inactive). The nuclei count in test [2] turned out to be 108%; in test [3] it was 85%. Besides, in test [4], the fluorescence slope was -0.499 (inactive). Besides, the NADPH fluorescence slope in test [5] is 7.4e-06 (inactive). Further, in test [6], the slope was 0.00736 (inactive).

Consider `Cc1sc(NC(=O)CSc2nnc(COc3ccccc3)n2C)c(C#N)c1C`, for which the cell count in test [1] amounted to 602. The inhibition was 2.2% (inactive) in test [1], -77.2% (inactive) in test [3], -3.28% (inactive) in test [7] and -13.7% (inactive) in test [8]. Also, the inhibition of aggregation in test [2] is 15.6% (inactive). Besides, the nuclei count came to 93.8% in test [2] and 113% in test [3]. The fluorescence slope in test [4] was -0.335 (inactive). Moreover, in test [5], the NADPH fluorescence slope was 5.1e-06 (inactive). In addition, in test [6], the slope is 0.00494 (inactive).

Take `O=S(=O)(Nc1nc2ccccc2nc1NCc1ccco1)c1cccs1`: the cell count in test [1] amounted to 448. Also, the inhibition in test [1] is -6.2% (inactive); in test [3], -73.9% (inactive); in test [7] it was 14.7% (inactive); in test [8] it was 14.6% (inactive). In addition, in test [2], the inhibition of aggregation is -18.2% (inactive). In addition, the values for the nuclei count in test [2] and in test [3] were 105% and 120%, respectively. For the same molecule, the fluorescence slope in test [4] was -0.298 (inactive). The NADPH fluorescence slope in test [5] is -6.8e-05 (inactive). In addition, the slope in test [6] is 0.00495 (inactive).

`CN(C(=O)C1CCCO1)c1nnc(-c2ccncc2)s1` (centres undefined): the cell count in test [1] was 279. In addition, the inhibition in test [1] was -2.1% (inactive); in test [3], -10.8% (inactive); in test [7] it was -12% (inactive); in test [8] it was -17.4% (inactive). For the same molecule, the inhibition of aggregation in test [2] was 4.6% (inactive). Further, the nuclei count in test [2] and in test [3] was 103% in each case. The fluorescence slope in test [4] was -0.322 (inactive). Besides, the NADPH fluorescence slope in test [5] was -4.6e-05 (inactive). The slope in test [6] is 0.00538 (inactive).

With `CCOC(=O)c1[nH]nc(N)c1NC(=O)c1ccc(Cl)cc1Cl`, in test [1], the cell count amounted to 554. Moreover, the inhibition was -4.9% (inactive) in test [1], -238% (inactive) in test [3], -16.4% (inactive) in test [7] and -22.5% (inactive) in test [8]. Further, in test [2], the inhibition of aggregation is 3.8% (inactive). Moreover, the results for the nuclei count in test [2] and in test [3] were 99.2% and 134%, respectively. The fluorescence slope in test [4] was -0.456 (inactive). Also, the NADPH fluorescence slope in test [5] was 8.2e-05 (inactive). The slope in test [6] was 0.00589 (inactive).

As for `CCCC(=O)C1=C(N(C)c2ccccc2)CC(C)(C)C(C(=O)OC)C1=O` (centres undefined), the cell count in test [1] stood at 429. In addition, the inhibition in test [1] is -0.3% (inactive); in test [3] it was -8.2% (inactive); in test [7] it was 9.63% (inactive); in test [8], 33.4% (inactive). Besides, the inhibition of aggregation in test [2] is 3.6% (inactive). The values for the nuclei count in test [2] and in test [3] were 92.5% and 121%, respectively. Also, the fluorescence slope in test [4] was -0.445 (inactive). For the same molecule, the NADPH fluorescence slope in test [5] is -7.2e-06 (inactive). Also, the slope in test [6] was 0.00268 (inactive).

`CCC1(C(=O)OC)NC(c2cccc(F)c2)C2C(=O)N(C)C(=O)C21` (centres undefined): the cell count in test [1] turned out to be 715. Also, the inhibition in test [1] was -1.8% (inactive); in test [3], -167% (inactive); in test [7], 14.4% (inactive); in test [8], 30.6% (inactive). Also, in test [2], the inhibition of aggregation is 11.4% (inactive). The values for the nuclei count in test [2] and in test [3] were 101% and 112%, respectively. Besides, the fluorescence slope in test [4] is -0.272 (inactive). Moreover, the NADPH fluorescence slope in test [5] was -5.7e-05 (inactive). Further, in test [6], the slope was 0.00554 (inactive).

On to `Fc1ccccc1Cn1nnc2c(-n3ccnc3)ncnc21`, for which the cell count in test [1] stood at 573. In addition, the inhibition was -1.6% (inactive) in test [1], -55.2% (inactive) in test [3], -9.4% (inactive) in test [7] and -13.8% (inactive) in test [8]. Besides, the inhibition of aggregation in test [2] was -7.5% (inactive). Also, the nuclei count in test [2] was 103%; in test [3], 106%. Further, the fluorescence slope in test [4] is -0.519 (inactive). The NADPH fluorescence slope in test [5] is 3.6e-05 (inactive). Further, the slope in test [6] was 0.00439 (inactive).

Consider `CCN1CCN(C(=O)c2oc(=O)c3ccccc3c2-c2ccc(C)cc2)CC1`, for which, in test [1], the cell count was 805. The inhibition in test [1] is -15.2% (inactive); in test [3] it was -58.3% (inactive); in test [7], 10.4% (inactive); in test [8], 27.7% (inactive). For the same molecule, the inhibition of aggregation in test [2] was 8.7% (inactive). The values for the nuclei count in test [2] and in test [3] were 94.3% and 121%, respectively. In test [4], the fluorescence slope is -0.49 (inactive). In test [5], the NADPH fluorescence slope was -4.9e-05 (inactive). Moreover, the slope in test [6] was 0.00617 (inactive).

For the molecule `O=C(C1CCN(c2nnnn2-c2ccccc2)CC1)N1CCN(c2ccccc2)CC1`, the cell count in test [1] is 618. For the same molecule, the inhibition in test [1] is -33.7% (inactive); in test [3], -35.9% (inactive); in test [7] it was 8.57% (inactive); in test [8], 22.4% (inactive). Also, in test [2], the inhibition of aggregation is -1.1% (inactive). In addition, the figures for the nuclei count in test [2] and in test [3] were 98.3% and 112%, respectively. For the same molecule, in test [4], the fluorescence slope was -0.602 (inactive). Moreover, the NADPH fluorescence slope in test [5] was -5.4e-05 (inactive). The slope in test [6] was 0.00667 (inactive).

Turning to `CCOCCCNC(=O)C(NC(=O)c1ccccn1)c1ccc(C)cc1` (centres undefined), the cell count in test [1] was 314. For the same molecule, the inhibition is -13.4% (inactive) in test [1], -18.5% (inactive) in test [3], 15.1% (inactive) in test [7] and 18.1% (inactive) in test [8]. Moreover, the inhibition of aggregation in test [2] is 2.7% (inactive). The nuclei count in test [2] is 116%; in test [3], 111%. For the same molecule, in test [4], the fluorescence slope was -0.592 (inactive). The NADPH fluorescence slope in test [5] was -4e-05 (inactive). Moreover, the slope in test [6] is 0.00635 (inactive).

As to `CC(C)(C)SCCNC(=O)CN1C(=O)c2ccccc2S1(=O)=O`, the cell count in test [1] came out at 625. In addition, the inhibition in test [1] was -4.2% (inactive); in test [3], -29.7% (inactive); in test [7] it was 3.26% (inactive); in test [8], -7.98% (inactive). For the same molecule, the inhibition of aggregation in test [2] was -13.2% (inactive). The figures for the nuclei count in test [2] and in test [3] were 97.6% and 106%, respectively. Further, the fluorescence slope in test [4] is -0.499 (inactive). In addition, the NADPH fluorescence slope in test [5] is -8.2e-06 (inactive). Moreover, the slope in test [6] is 0.00704 (inactive).

`CCOc1cccc(OCCCCn2ccnc2)c1`: in test [1], the cell count was determined as 339. Further, the inhibition was -3.1% (inactive) in test [1], -124% (inactive) in test [3], 9.17% (inactive) in test [7] and 21.4% (inactive) in test [8]. In addition, the inhibition of aggregation in test [2] was -7.7% (inactive). In addition, the nuclei count stood at 99% in test [2] and 114% in test [3]. In addition, the fluorescence slope in test [4] is -0.36 (inactive). Further, the NADPH fluorescence slope in test [5] was 5e-05 (inactive). Besides, in test [6], the slope is 0.00579 (inactive).

`Oc1c(C(c2ccccc2)N2CCc3ccccc3C2)sc2ncnn12` (centres undefined): the cell count in test [1] was 651. Moreover, the inhibition is 1.3% (inactive) in test [1], -25.4% (inactive) in test [3], 12.6% (inactive) in test [7] and 30.7% (inactive) in test [8]. The inhibition of aggregation in test [2] was -23.6% (inactive). Further, the nuclei count in test [2] was 111%; in test [3], 117%. For the same molecule, the fluorescence slope in test [4] was -0.618 (inactive). Further, in test [5], the NADPH fluorescence slope is -3.4e-05 (inactive). For the same molecule, the slope in test [6] is 0.00688 (inactive).

The values above are taken from PubChem BioAssay.
